# HP1b chromo inh – blocks HP1-beta chromodomain binding to methylated histone tails. Potency, µM (doses to about 114 µM), actives largely listed as inhibitors. P83916. 0.56% of 390,000 active. AlphaScreen HP1-beta / biotin-H3K9me3 peptide binding. AID 540317; also: nearly all actives have a fitted effect of over 70% in size
# Target sequence (P83916 whole entry, looked up): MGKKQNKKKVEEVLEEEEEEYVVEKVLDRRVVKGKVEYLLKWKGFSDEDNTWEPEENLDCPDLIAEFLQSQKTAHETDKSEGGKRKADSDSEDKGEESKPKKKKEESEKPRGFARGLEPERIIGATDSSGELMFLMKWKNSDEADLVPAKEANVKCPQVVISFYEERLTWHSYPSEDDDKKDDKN
#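 HP1-beta protein (50 nM final) preincubated 30 min at room temperature with biotinylated H3(1-18)K9me3 peptide (50 nM) in PBS pH 7.4, 0.01% Tween-20, then compound added for 30 min. AlphaScreen streptavidin donor/nickel chelate acceptor beads (10 ug/mL final), 30 min dark, luminescence read.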
# BAZ2B block – inhibitors of human BAZ2B bromodomain; AID 504333; Q9UIF8; 4.4% of 360,000 active; AlphaScreen BAZ2B-H3K14Ac peptide displacement; Potency, µM (series often up to 114 µM), hits mostly inhibitors; also: nearly all actives have a fitted effect of over 60% in size
#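 Inhibition is scored as reduced AlphaScreen emission. The BAZ2B/b-H3(5-23)K14Ac complex (50 nM each) in PBS pH 7.4, 0.01% Tween-20 meets compound (up to 110 uM) for 30 min at RT before bead addition.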
# JMJD2A Tudor inh – blocks the human JMJD2A Tudor domain | AlphaScreen JMJD2A-Tudor / H3K4me3 peptide binding | 4.4% of 390,000 active | O75164 | Potency, µM (highest dose often 114 µM), hits mostly inhibitors; also: nearly all actives have a fitted effect of over 50% in size
# L3MBTL1 inh-1 – inhibitors of human L3MBTL1; AlphaScreen L3MBTL1–H3K9me1 peptide binding; Potency, µM (top dose mostly 57.1 µM), actives largely listed as inhibitors; 0.66% of 230,000 active; AID 485360; Q9Y468; also: nearly all actives have a fitted effect of over 60% in size
#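 Read-out is AlphaScreen signal from streptavidin donor and nickel chelate acceptor beads (10 ug/mL final each) bridging L3MBTL1 (50 nM) and biotinylated K9-monomethylated H3(1-15) peptide (75 nM), after 30 min compound exposure at room temperature.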
# G9a block – inhibitors of human histone lysine methyltransferase G9a | Q96KQ7 | G9a H3K9 monomethylation, AlphaScreen, 2 h | Potency, µM (series often up to 102 µM), hits mostly inhibitors | 8.8% of 350,000 active; also: nearly all actives have a fitted effect of over 75% in size
# Target sequence (Q96KQ7 913-1193 limits assumed): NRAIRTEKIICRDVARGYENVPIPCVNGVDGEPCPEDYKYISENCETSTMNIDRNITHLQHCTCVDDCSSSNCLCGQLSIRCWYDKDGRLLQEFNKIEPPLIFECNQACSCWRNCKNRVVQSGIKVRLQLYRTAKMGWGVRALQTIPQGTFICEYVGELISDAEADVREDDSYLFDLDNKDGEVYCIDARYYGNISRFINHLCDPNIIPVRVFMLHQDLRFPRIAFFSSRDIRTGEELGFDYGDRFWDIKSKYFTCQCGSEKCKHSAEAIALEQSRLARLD
#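 Chemiluminescent proximity detection of H3K9 monomethylation, read after 10 min bead incubation in the dark. Reaction: 20 nM G9a, 500 nM biotin-H3K9 peptide, 20 uM SAM cofactor, 2 h, room temperature, following 15 min enzyme-compound preincubation.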
# L3MBTL1 inh-2 – blocks human L3MBTL1 methyl-lysine binding; shares compounds with L3MBTL1 inh-1; L3MBTL1 methyl-lysine binding inhibition, biochemical qHTS; Potency, µM, hits mostly inhibitors; 91% of 500 active; also: nearly all actives have a fitted effect of over 70% in size
# L3MBTL1 ctr – interferes with AlphaScreen signal in L3MBTL1 counterscreen | AID 602224 | shares compounds with L3MBTL1 inh-1 | Potency, µM (titrated, usually from 57.1 µM), actives largely listed as inhibitors | 500 tested, under 10 active | AlphaScreen counterscreen, signal inhibition
# A number is an active result; n = inactive; u = inconclusive; x = no result given; [ ] = remark or other dose. Sampled rows, rich in hits. Any-hit rate of the full collection: about 11%. Calls follow the shape of the dose curve; as a rule, active = well fitted curve in the direction sought with a large enough effect; inconclusive = small, poorly fitted or top-dose-only effect, or another doubt; inactive = no such curve, though single readings can be large; an effect the other way counts as inactive or inconclusive.
SMILES,HP1b chromo inh,BAZ2B block,JMJD2A Tudor inh,L3MBTL1 inh-1,G9a block,L3MBTL1 inh-2,L3MBTL1 ctr
Cc1cc(C(=O)N2CCc3ccccc3C2)n[nH]1,n,n,n,x,n,x,x
O=C(CSc1ncccc1-c1nc2ccccc2[nH]1)NCc1ccco1,u,56µM,35µM,35µM,10µM,21,u
Cc1ccc(-c2nc3c(c(=O)[nH]c(=O)n3Cc3ccccc3)n2C)o1,n,u,u,10µM,1.4µM,3.4,n
O=C1NN(c2ccccc2)C(=O)/C1=C/c1ccc(-c2ccc(C(=O)O)cc2)o1,u,50µM,56µM,13µM,x,3,u
CC(C)c1ccc(C2c3c(oc4ccc(Cl)cc4c3=O)C(=O)N2CCCN2CCOCC2)cc1 (configuration not stated),n,u,n,x,n,x,x
O=C1NC(=O)/C(=C\c2ccc(O)cc2O)S1,u,28µM,20µM,4µM,18µM,1.7,u
Cc1ccc(NC(=O)COC(=O)/C=C/c2ccc(Br)o2)cc1S(=O)(=O)N(C)C,n,u,n,n,u,x,x
c1ccc(C[C@H]2CNCCN2CC2(c3ccccc3)CC2)cc1,n,n,n,n,n[2.33 µM],x,x
O=c1c2cccnc2n(Cc2ccccc2F)c(=O)n1Cc1ccccc1Cl,n,n,n,x,n,x,x
N#CC1=C(N)NC(SCc2ccc(Cl)cc2)=C(C#N)C12CCCCC2,n,n,u,n,n,x,x
Cc1ccc2c(c1)C1C=CCC1C(C(=O)NCCCN1CCOCC1)N2 (configuration not stated),n,x,u,x,x,x,x
c1ccc(-c2nc(-c3ccncc3)n[nH]2)nc1,n,2.5µM,2.8µM,3.2µM,x,4.7,n
COc1ccc(CCNC(=O)c2ccc(S(=O)(=O)N3CCCCC3)cc2)cc1,n,n,n,n,n[2.33 µM],x,x
Nc1nnc(SCC(=O)Nc2cccc(S(N)(=O)=O)c2)s1,n,n,n,n,n,x,x
CCOC(=O)c1ccccc1NC(=O)N1CCN2CCCCC2C1 (configuration not stated),n,n,n,x,n,x,x
Cc1cc(/C=C2/NC(=O)NC2=O)c(C)n1C,n,n,n,x,u,x,x
CCOc1ccccc1Nc1sc(C(=O)c2ccc(Cl)cc2)c(N)c1C(=O)NCCc1ccccc1,n,n,n,x,n,x,x
CCN(CC)c1cc(C)c2cc(NC(=O)/C=C/c3cc(OC)c(OC)c(OC)c3)ccc2n1,n,u,u,x,u,x,x
Cc1c(Cl)cccc1NC(=O)CN1C(=O)COc2ccc(S(=O)(=O)N3CCCCCC3)cc21,n,n,n,x,n,x,x
COc1cc2c(cc1OC)n(CC(=O)c1cc(C)ccc1C)c(=O)n1nc(CCn3nc(C)cc3C)nc21,n,n,n,x,n,x,x
CN(c1ccccc1)c1ccc(/C=C(\CCC(=O)O)c2nc3ccccc3s2)cc1[N+](=O)[O-],u,11µM,45µM,28µM,u,24,u
COC(=O)CCN(Cc1ccco1)S(=O)(=O)c1ccc(F)cc1Br,n,x,n,x,x,x,x
CC1=C(C(=O)Nc2ccc(C)cc2C)C(c2ccc(O)cc2)n2nnnc2N1 (configuration not stated),n,n,n,x,n,x,x
Cc1cc(=O)c2cc3nc(-c4cccnc4)oc3c(Br)c2o1,x,79µM,x,32µM,40µM,6,n
Cc1ccc(-c2cc(C(=O)N/N=C/c3c(C)nn(-c4ccccc4)c3C)[nH]n2)cc1,x,n,x,n,n,x,x
SMILES,HP1b chromo inh,BAZ2B block,JMJD2A Tudor inh,L3MBTL1 inh-1,G9a block,L3MBTL1 inh-2,L3MBTL1 ctr
Cc1ccc(/C=C/C(=O)NCc2ccccn2)o1,u,45µM,50µM,32µM,u,7.5,n
CC(=O)c1ccc(NC(=O)CSc2nnc(-c3ccco3)c(-c3ccco3)n2)cc1,32µM,45µM,22µM,25µM,x,15,u
Cc1c(N2C(=O)c3ccc4c5c(ccc(c35)C2=O)CC4)c(=O)n(-c2ccccc2)n1C,u,56µM,u,13µM,50µM,6,n
CC(C(=O)O)n1cc(C#N)c(=O)[nH]c1=O (configuration not stated),n,x,n,x,x,x,x
COC(=O)c1ccc(N2NC(=O)/C(=C/c3ccc(-c4ccc(Cl)c(C(=O)O)c4)o3)C2=O)cc1,u,50µM,56µM,6.3µM,18µM,1.7,n
CCSc1ncc(Cl)c(C(=O)Nc2nc3ccc(Cl)cc3s2)n1,n,n,n,x,n,x,x
CCCOc1ccc(-c2nn(-c3ccccc3)cc2C2NC(=O)NC(C)=C2C(=O)OC)cc1C (configuration not stated),n,n,n,x,n,x,x
CCn1c(SC(C)C(=O)O)nc2sc3c(c2c1=O)CCC3 (configuration not stated),n,50µM,89µM,28µM,u,3.4,n
COc1ccc(NC(=O)Cn2ncc(Cl)c(Cl)c2=O)cc1S(=O)(=O)N1CCOCC1,n,u,n,14µM,n,12,n
Cc1ccc(-c2ccc(CCC(=O)O)n2CC(=O)O)cc1,n,u,u,22µM,n[12.7 µM],5.3,n
CCC(CO)Oc1cc(NCc2ccc(OC)cc2)c2ncn(C(C)C)c2c1 (configuration not stated),n,u,n,n,n[0.501 µM],x,x
CCOC(=O)CCNC(=O)CCNC(=O)C(c1ccccc1)c1ccccc1,n,n,n,n,n,x,x
CC1=NOC(=O)/C1=C\c1ccc(-c2ccc(Cl)c(C(=O)O)c2)o1,u,79µM,79µM,20µM,16µM,2.7,n
NC(=O)c1ccc(NC(=O)COC(=O)/C=C/c2ccc(Br)o2)cc1,u,x,20µM,14µM,x,6.7,n
Cc1ccccc1N=C1NC(=O)/C(=C/c2cccn2-c2cccc(C(=O)O)c2)S1,u,40µM,50µM,40µM,28µM,4.2,n
O=C(O)c1cc(Cl)c2c(c1)[C@@H]1C=CC[C@@H]1[C@H](c1ccc(S(=O)(=O)N3CCOCC3)cc1)N2,n,50µM,79µM,22µM,22µM,27,u
O=C(CSc1nnc(-c2ccco2)o1)c1ccc[nH]1,n,45µM,n,28µM,40µM,19,n
CCc1cccc(C)c1NC(=O)C1CCN(S(=O)(=O)c2c(C)noc2/C=C/c2c(C)cc(C)cc2C)CC1,u,n,n,x,n,x,x
CC(C)OC(=O)c1ccc(NC(=O)c2ccccc2)cc1,n,n,n,n,n,x,x
COc1cc2c(cc1OC)CN(Cc1nc3ccsc3c(=O)[nH]1)CC2,n,40µM,u,25µM,u,21,n
CCOc1ccc(NC(=O)Cn2c(=O)c(CNc3ccc(OC)cc3)cc3ccc(OC)cc32)cc1,n,n,n,x,u,x,x
COc1ccc(Br)cc1CNC(=O)CN1C(=O)c2cccnc2Oc2ccc(C)cc21,n,n,u,x,n,x,x
O=C(/C=C/c1ccco1)Nc1scc(-c2ccccc2)c1C(=O)O,u,n,n,25µM,50µM,2.7,n
Cc1ccc(OCC(=O)Nc2ccc(C(N)=O)cc2)cc1,n,n,n,x,n,x,x
O=C(COC(=O)c1ccc(-n2cnnn2)cc1)c1ccc(Br)cc1,n,n,n,n,n,x,x
